Assay results from article PMC10668032, “Altered binding affinity of SIX1-Q177R correlates with enhanced WNT5A and WNT pathway effector expression in Wilms tumor”.
Over roughly 33,000 sequences, “e-score” has its median near -0.05; the highest 2% begin near 0.38. This is one part of a sample in which the highest values are shown more often than they occur.

molecular target: T1, SIX1-Q177R homeodomain (human, UniProt Q15475 108-198, Q177R); assay: universal protein binding microarray; Universal all-10-mer PBM (8x60K, AMADID 030236), 300 nM GST-tagged protein, Alexa Fluor 488 anti-GST; buffer, salt, pH and temperature not stated (as in Berger); high values mean tight binding; conditions: protein: ivt; tags: N-terminal GST; dsDNA, one strand shown
T1 sequence: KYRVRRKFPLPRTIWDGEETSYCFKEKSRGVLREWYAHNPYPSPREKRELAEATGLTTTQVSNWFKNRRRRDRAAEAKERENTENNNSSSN
Method in brief: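 Duplicate protein binding microarrays (universal 'all 10-mer', 8×60K format) were incubated with GST-tagged homeodomains at 300 nM final concentration. Binding was quantified as 8-mer E-scores with the Universal PBM Analysis Suite.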

Sequence | binding signal [E-score]
CGGTGCAC | 0.296 ± 0.017
AATATACA | 0.18 ± 0.0323
CACGCCGA | 0.194 ± 0.0137
AAAGACAC | 0.425 ± 0.0124
ATAACACA | 0.2399 ± 0.00217
GCGTGATA | 0.173 ± 0.0569
ACTTCGTG | 0.238 ± 0.000686
AGGTGCAC | 0.264 ± 0.00684
ACGGTGCG | 0.167 ± 0.0105
ATCCCTAG | 0.154 ± 0.00215
GCCCACAC | 0.255 ± 0.0252
AGGGAGTC | 0.239 ± 0.00436
CACCTTGA | 0.177 ± 0.00756
ACACATAG | 0.155 ± 0.0872
CTCGTGTA | 0.398 ± 0.00843
CCGCCACA | 0.282 ± 0.0124
ACACTACA | 0.41 ± 0.0193
ACAGACAC | 0.392 ± 0.013
ACACAATG | 0.164 ± 0.079
CGTGTTAA | 0.391 ± 0.0262
CCCAAACA | 0.208 ± 0.0371
CGTGTACC | 0.4357 ± 0.00135
GGTGTTGA | 0.4626 ± 0.00453
CACCCAGA | 0.189 ± 0.0293
ACACCCCG | 0.466 ± 0.00875

Sequence | binding signal [E-score]
CGGGGGTC | 0.314 ± 0.0405
AGGTATCC | 0.344 ± 0.00693
CGGGTGTC | 0.487 ± 0.00672
GTGCAACA | 0.292 ± 0.0195
CAACACCG | 0.46689 ± 0.000212
TGGTGTAA | 0.486 ± 0.00978
AACACTTC | 0.326 ± 0.0413
GTTTCACA | 0.161 ± 0.0356
CCCACCCC | 0.304 ± 0.0356
GTGTATTA | 0.401 ± 0.0189
GGTGCTAC | 0.183 ± 0.00715
CGGTGCAA | 0.259 ± 0.00579
CACGGAGC | 0.163 ± 0.00672
AGGGGTCA | 0.28 ± 0.00906
CCCGGCCC | 0.167 ± 0.00402
GAGACACA | 0.241 ± 0.0428
CCCAACAC | 0.403 ± 0.0145
CGTGTGCC | 0.168 ± 0.0218
ACCCCCGA | 0.298 ± 0.0252
CCATTACA | 0.162 ± 0.00552
CGCGACAC | 0.4355 ± 0.00314
CAGTGTCC | 0.374 ± 0.0168
ACTGCCCG | 0.219 ± 0.00643
AGTGTTTG | 0.336 ± 0.0138
GAGCACAC | 0.262 ± 0.0319

Sequence | binding signal [E-score]
AGTGTCTG | 0.302 ± 0.0115
CCCCACTC | 0.18 ± 0.00661
ACTATGTG | 0.17 ± 0.0249
ATACCGAC | 0.173 ± 0.0172
CCGTGCAC | 0.198 ± 0.0196
ACGGTCTC | 0.153 ± 0.00373
GGTATCCA | 0.3692 ± 0.00211
CGAAACCC | 0.16 ± 0.0514
GACACCGA | 0.486 ± 0.00613
AGTCAGTG | 0.207 ± 0.0189
GGGTCCCA | 0.1517 ± 0.0014
CCATGACA | 0.222 ± 0.0113
CACGACCA | 0.227 ± 0.0193
AGGGGTCC | 0.178 ± 0.00987
AGCACCAT | 0.16 ± 0.0114
ACCCGCTC | 0.227 ± 0.00437
CCCGCACC | 0.197 ± 0.0395
GCACCAGA | 0.181 ± 0.0305
GAAGACAC | 0.38 ± 0.00523
CTAAACAC | 0.364 ± 0.00812
CCCCCAGG | 0.213 ± 0.0301
AAGGGGTC | 0.17 ± 0.00583
CACTCGTA | 0.152 ± 0.0172
GACACACA | 0.334 ± 0.044
AGGTGTTA | 0.463 ± 0.00921

Sequence | binding signal [E-score]
TGCAGACA | 0.167 ± 0.00968
GTCGAGTA | 0.1983 ± 0.00156
CCGGAGTA | 0.227 ± 0.00414
AGGGGTAG | 0.269 ± 0.00879
GTTGTGTA | 0.255 ± 0.0169
AGTGTCCG | 0.365 ± 0.00508
CACAACAA | 0.168 ± 0.00449
CCCGATTA | 0.166 ± 0.0206
CGGTGTAG | 0.487
CGGGTACC | 0.16 ± 0.0136
GTTCGGGA | 0.15 ± 0.0437
CACGCTGC | 0.293 ± 0.00561
AGGGGGTC | 0.271 ± 0.0446
AGCTACAC | 0.435 ± 0.00848
CCCCAACA | 0.278 ± 0.00752
ACTTGGTG | 0.2882 ± 0.00137
CACGTGCC | 0.225 ± 0.0142
GGGGAGTA | 0.256 ± 0.0126
TTACACAA | 0.223 ± 0.0118
CCCGGTGC | 0.154 ± 0.0105
GGGATACA | 0.234 ± 0.00449
AGTACACT | 0.406 ± 0.0266
GCAACCCC | 0.184 ± 0.013
GCGGTACA | 0.305 ± 0.00496
ACCCCAGA | 0.201 ± 0.039

Sequence | binding signal [E-score]
AATGACCC | 0.181 ± 0.0204
AACCCACC | 0.194 ± 0.0122
ACACCGTC | 0.4594 ± 0.0011
CGCCGGCG | 0.192 ± 0.0602
AGTATCAT | 0.259 ± 0.0404
ACGCCACT | 0.159 ± 0.00951
GGCTACGA | 0.196 ± 0.00863
CAACGACA | 0.197 ± 0.0113
CCAGGATA | 0.2169 ± 0.00146
GTAGACAC | 0.409 ± 0.0281
AGTGTGAC | 0.359 ± 0.00684
GATACCCC | 0.419 ± 0.00493
ACGCTACA | 0.161 ± 0.0151
GTCTCATA | 0.179 ± 0.0328
CACTCAAG | 0.264 ± 0.00106
AGTAGGGG | 0.196 ± 0.0406
GAGTCAGA | 0.21 ± 0.0213
CACGGCTA | 0.182 ± 0.0377
CCACTCGC | 0.222 ± 0.00987
CGACAACA | 0.245 ± 0.0238
CGAATGAC | 0.198 ± 0.0214
ACGCGGTG | 0.334 ± 0.012
CCTTGTAA | 0.244 ± 0.024
GGCGTGTA | 0.4378 ± 0.00204
CCCCCTAC | 0.267 ± 0.031

Sequence | binding signal [E-score]
AACACACC | 0.395 ± 0.0142
GTGAGCAC | 0.159 ± 0.0143
CCCCCGCC | 0.228 ± 0.0364
GATCCCAC | 0.24 ± 0.0253
CGTATGAC | 0.199 ± 0.0291
CCTACTCC | 0.179 ± 0.0115
ATACACGC | 0.396 ± 0.0178
AATTACAC | 0.433 ± 0.0394
CACCTACC | 0.2673 ± 0.000516
AGAGTCAT | 0.1867 ± 0.000552
CGTACACA | 0.268 ± 0.0421
CACCCGGA | 0.388 ± 0.0297
ATGACACA | 0.275 ± 0.0196
ACACCCAT | 0.458 ± 0.00543
CACTAGCA | 0.163 ± 0.00431
ATCCACTC | 0.203 ± 0.0237
GTATCGAA | 0.199 ± 0.0103
GTCACCGA | 0.175 ± 0.0101
AGTTGCAC | 0.208 ± 0.0144
ACACTGTA | 0.3506 ± 0.0019
CAGGGGTA | 0.234 ± 0.0165
AAAGGGGG | 0.233 ± 0.0235
GTGTAAGA | 0.411 ± 0.0296
GGGTGATA | 0.218 ± 0.0149
CACTATAA | 0.253 ± 0.0572

Sequence | binding signal [E-score]
CACCCCAG | 0.36 ± 0.0234
ACACACCG | 0.428 ± 0.0122
CACGAGTG | 0.317 ± 0.0328
AAGTGTGT | 0.215 ± 0.00375
CATCAGCG | 0.153 ± 0.0322
ACACTAGC | 0.364 ± 0.0183
GTATCATA | 0.29 ± 0.00996
TACTCCGA | 0.211 ± 0.0155
ATACCGTG | 0.301 ± 0.0379
TGTCATAA | 0.1985 ± 0.00132
ACCTCCGA | 0.172 ± 0.0111
AACCCCAA | 0.205 ± 0.00313
ACCCAGGG | 0.201 ± 0.0184
CGGTATAC | 0.165 ± 0.00282
ACGATAGT | 0.157 ± 0.0172
CAGTGTAG | 0.4232 ± 0.00358
CTAACACA | 0.209 ± 0.00581
AGGGGGTG | 0.396 ± 0.00554
GGGTTGTA | 0.169 ± 0.0161
GAGTGTAA | 0.42 ± 0.0292
GACACTAC | 0.434 ± 0.00877
ACTACACT | 0.431 ± 0.0136
GCGTCCTA | 0.168 ± 0.0119
CGAGTGGA | 0.166 ± 0.0322
